The results in this text go back to PubChem BioAssay.

One experiment addresses Albumin (Bos taurus) (UniProt P02769). Put plainly: compounds binding labelled BSA control protein – biochemical, small-molecule microarray, Alexa647 label, 635/667 nm fluorescence, artefact control for SMM control protein annotation, profiling panel (AID 1118).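 Also: score merges 667 nm emission intensity and signal-to-noise per printed compound spot.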 Conditions: BSA-A647 binding, fluorescence 635 nm, higher = more signal.
Experiment [1] in a line: probe aXIP binding to arrayed compounds – biochemical, NeuroSMM set, 635/667 nm fluorescence, primary screen (AID 1119).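 Also: probe is the protein aXip251-270 applied at 1 µg/mL to compound-printed slides; binding of probe to printed compounds measured as 667 nm fluorescence plus signal to noise.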 Conditions: small-molecule microarray, higher = more signal, called active from +8 up or from −8 down.
Experiment [2] can be described thus: probe aNOTCH3 binding on compound microarray – biochemical, small-molecule microarray, 635/667 nm fluorescence, primary screen (AID 1120).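 Also: probe is a biotin-tagged antibody raised against NOTCH3 rather than NOTCH3 protein; score merges spot fluorescence near 667 nm with spot signal to noise.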 Conditions: higher = more signal.
Experiment [3] is described as follows: probe aNOTCH2 binding on compound microarray – biochemical, small-molecule microarray, 635/667 nm fluorescence, primary screen (AID 1121).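 Also: score merges feature fluorescence read at 667 nm with its signal to noise.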 Conditions: higher = more signal.
The target of experiment [4] is Carbonic anhydrase 2 (Homo sapiens) (UniProt P00918). Briefly: compounds binding carbonic anhydrase 2 – biochemical, small-molecule microarray, Alexa647-labelled CAII, profiling panel (AID 1122). Conditions: CAII-A647 binding fluorescence, higher = more signal.
Experiment [5] is described as follows: COS7 lysate on small-molecule microarray, probe aHis, 635 nm (AID 1123).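 Also: z-score combines 667nm fluorescence intensity with signal-to-noise per printed compound spot.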 Conditions: COS7 cell lysate, fluorescence, higher = more signal.
Experiment [6] in a line: probe aLAP1 signal on lysate-treated microarray – cell lysate, small-molecule microarray, COS7 lysate, primary screen (AID 1124).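 Also: lysate comes from COS7 cells expressing LAP1 and is applied at 0.3 µg/mL; score merges spot fluorescence near 667 nm with signal-to-noise over triplicate slides.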 Conditions: probe aLAP1, fluorescence, higher = more signal.
The next experiment relates to Sam68 (KHDRBS1). Briefly: compounds binding KHDRBS1 protein – biochemical, small-molecule microarray, 635 nm fluorescence, primary screen (AID 1125).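 Also: score merges 667 nm channel intensity with signal to noise over triplicate slides.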 Conditions: higher = more signal.
Experiment [7] deals with Chordin-like protein 2 (CHRDL2). Briefly: compounds binding chordin-like 2 – biochemical, small-molecule microarray, 635 nm fluorescence, primary screen (AID 1126).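 Also: printed compound slides probed with Chrdl2 protein at 4 µg/mL for 1 h at 4 C; score merges 667 nm emission intensity with signal to noise over three replicate slides.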 Conditions: fluorescence 635 nm, higher = more signal.
Experiment [8] addresses Concanavalin-A (Canavalia ensiformis) (UniProt P02866). Briefly: compounds binding concanavalin A lectin – biochemical, small-molecule microarray, Alexa647 label, 635 nm, artefact control for SMM control protein annotation, primary screen (AID 1127).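 Also: z combines 667 nm emission intensity with signal-to-noise across three replicate slides.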 Conditions: ConA-A647 binding fluorescence, higher = more signal.
Experiment [9] can be described thus: compounds binding Alexa647 anti-His antibody – biochemical, small-molecule microarray, 635 nm fluorescence, artefact control for SMM control protein annotation, primary screen (AID 1128).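 Also: score merges feature fluorescence with signal-to-noise for each printed compound spot.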 Conditions: higher = more signal.
Experiment [10] has as its system Human papillomavirus type 1a E7 protein (residues 1-88). Briefly: HPV1a E7 small-molecule binders, primary screen, biochemical, small-molecule microarray, residues 1-88, 635 nm (AID 1129). Conditions: small-molecule microarray binding, fluorescence 635 nm; higher = more signal.
The target of experiment [11] is Focal adhesion kinase 1 (Homo sapiens) (UniProt Q05397). Briefly: PTK2 protein binding on printed compound slides – biochemical, small-molecule microarray, 635/667 nm fluorescence, BSA, DTT, primary screen (AID 1130).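 Also: composite of spot emission at 667 nm and signal to noise over triplicate slides.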 Conditions: 635 nm fluorescence, higher = more signal.
Sequence of Focal adhesion kinase 1 (Homo sapiens) (Q05397 whole entry, looked up): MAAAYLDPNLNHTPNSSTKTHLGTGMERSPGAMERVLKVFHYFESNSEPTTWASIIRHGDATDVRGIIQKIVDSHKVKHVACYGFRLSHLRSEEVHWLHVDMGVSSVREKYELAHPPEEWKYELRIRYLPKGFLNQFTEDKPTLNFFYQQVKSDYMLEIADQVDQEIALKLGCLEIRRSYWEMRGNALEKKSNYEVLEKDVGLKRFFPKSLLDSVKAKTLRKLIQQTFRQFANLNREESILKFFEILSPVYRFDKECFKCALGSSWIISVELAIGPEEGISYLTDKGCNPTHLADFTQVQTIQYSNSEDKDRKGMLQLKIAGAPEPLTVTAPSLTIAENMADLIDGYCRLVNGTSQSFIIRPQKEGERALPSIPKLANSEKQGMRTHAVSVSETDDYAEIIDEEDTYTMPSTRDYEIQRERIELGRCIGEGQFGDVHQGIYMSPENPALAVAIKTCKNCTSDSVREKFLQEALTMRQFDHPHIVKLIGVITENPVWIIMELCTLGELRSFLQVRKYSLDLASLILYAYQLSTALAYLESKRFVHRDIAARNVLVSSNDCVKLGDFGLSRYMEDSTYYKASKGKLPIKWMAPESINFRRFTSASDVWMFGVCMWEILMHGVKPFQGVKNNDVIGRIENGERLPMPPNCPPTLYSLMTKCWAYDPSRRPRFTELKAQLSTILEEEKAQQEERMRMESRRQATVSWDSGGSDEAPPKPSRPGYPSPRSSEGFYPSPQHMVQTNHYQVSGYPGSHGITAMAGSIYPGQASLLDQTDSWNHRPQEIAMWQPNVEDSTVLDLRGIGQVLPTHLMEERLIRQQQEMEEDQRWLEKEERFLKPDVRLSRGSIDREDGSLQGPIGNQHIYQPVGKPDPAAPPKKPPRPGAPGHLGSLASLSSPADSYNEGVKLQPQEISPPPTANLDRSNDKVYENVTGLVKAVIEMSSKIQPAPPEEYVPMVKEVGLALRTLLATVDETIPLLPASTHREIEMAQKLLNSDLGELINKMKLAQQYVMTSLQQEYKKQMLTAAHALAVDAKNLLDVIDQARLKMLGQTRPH
Experiment [12] relates to Fibrinogen (Alexa647-labelled). Put plainly: Alexa647-fibrinogen binding to printed small molecules – biochemical, small-molecule microarray, 635/667 nm fluorescence, artefact control for SMM control-protein annotation, profiling panel (AID 1131).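 Also: z-score merges 667 nm fluorescence with per-spot signal-to-noise over triplicate slides.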 Conditions: fibrinogen-A647 binding fluorescence, higher = more signal.
Experiment [13] addresses Follistatin (Homo sapiens) (UniProt P19883). Put plainly: FST protein binding to printed compounds – biochemical, small-molecule microarray, 635/667 nm fluorescence, primary screen (AID 1132). Conditions: 635 nm fluorescence, higher = more signal.
The target of experiment [14] is Fibroblast growth factor 2 (Homo sapiens) (UniProt P09038). Put plainly: basic fibroblast growth factor binding to printed compounds – biochemical, small-molecule microarray, 635/667 nm fluorescence, primary screen (AID 1133). Conditions: FGF2, fluorescence 635/667, higher = more signal.
Sequence of Fibroblast growth factor 2 (Homo sapiens) (P09038 whole entry, looked up): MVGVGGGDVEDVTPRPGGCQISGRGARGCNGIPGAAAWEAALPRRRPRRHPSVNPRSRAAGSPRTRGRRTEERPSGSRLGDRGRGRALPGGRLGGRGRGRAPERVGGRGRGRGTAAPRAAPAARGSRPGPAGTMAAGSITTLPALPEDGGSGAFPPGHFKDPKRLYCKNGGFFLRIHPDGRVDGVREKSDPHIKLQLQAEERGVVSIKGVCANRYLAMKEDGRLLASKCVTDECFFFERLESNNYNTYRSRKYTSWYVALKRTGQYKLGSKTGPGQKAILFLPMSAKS
Experiment [15] is described as follows: JC-1 mitochondrial potential readout, lung cancer cells – cell-based, A549, JC-1 fluorescence, basal, 24 h, 100 nL, profiling panel (AID 1138).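 Also: A549 lung adenocarcinoma cells under basal conditions with no added stimulus; test concentration not given here.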 Conditions: higher = more signal.
Another experiment concerns Lefty1. Put plainly: Lefty1 protein binding to printed compounds – biochemical, small-molecule microarray, 635/667 nm fluorescence, primary screen (AID 1139). Conditions: fluorescence 635/667, higher = more signal.
Experiment [16] deals with wheat germ agglutinin (Triticum aestivum), Alexa647-labelled. Put plainly: Alexa647-WGA lectin binding to printed small molecules – biochemical, small-molecule microarray, 635/667 nm fluorescence, artefact control for SMM control-protein annotation, profiling panel (AID 1140).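 Also: score merges 667 nm feature emission with signal to noise over triplicate slides.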 Conditions: WGA-A647 binding, 635 nm fluorescence, higher = more signal.
Experiment [17] addresses Luciferin 4-monooxygenase (Photinus pyralis) (UniProt P08659). Put plainly: inhibition of purified Photinus pyralis luciferase – biochemical, luminescence, purified enzyme, 2006 set, primary screen (AID 1141).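 Also: cell-free assay with purified firefly luciferase at 100 ng per well in PBS; test concentration not given here.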 Conditions: purified firefly luciferase, SteadyGlo luminescence, 30 min; higher = more signal, called active from +8 up or from −8 down.

Each structure is given as a SMILES string. Active and inactive are the calls of the source.

Sequence of Concanavalin-A (Canavalia ensiformis) (P02866 whole entry, looked up): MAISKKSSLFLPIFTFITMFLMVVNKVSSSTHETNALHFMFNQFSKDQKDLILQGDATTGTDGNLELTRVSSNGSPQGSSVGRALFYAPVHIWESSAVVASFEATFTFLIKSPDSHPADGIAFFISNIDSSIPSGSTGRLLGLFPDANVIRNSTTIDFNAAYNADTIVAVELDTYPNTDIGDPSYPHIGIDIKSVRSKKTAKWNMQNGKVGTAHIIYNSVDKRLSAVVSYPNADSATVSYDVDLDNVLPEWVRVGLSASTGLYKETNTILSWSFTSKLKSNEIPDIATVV
Sequence of Luciferin 4-monooxygenase (Photinus pyralis) (P08659 whole entry, looked up): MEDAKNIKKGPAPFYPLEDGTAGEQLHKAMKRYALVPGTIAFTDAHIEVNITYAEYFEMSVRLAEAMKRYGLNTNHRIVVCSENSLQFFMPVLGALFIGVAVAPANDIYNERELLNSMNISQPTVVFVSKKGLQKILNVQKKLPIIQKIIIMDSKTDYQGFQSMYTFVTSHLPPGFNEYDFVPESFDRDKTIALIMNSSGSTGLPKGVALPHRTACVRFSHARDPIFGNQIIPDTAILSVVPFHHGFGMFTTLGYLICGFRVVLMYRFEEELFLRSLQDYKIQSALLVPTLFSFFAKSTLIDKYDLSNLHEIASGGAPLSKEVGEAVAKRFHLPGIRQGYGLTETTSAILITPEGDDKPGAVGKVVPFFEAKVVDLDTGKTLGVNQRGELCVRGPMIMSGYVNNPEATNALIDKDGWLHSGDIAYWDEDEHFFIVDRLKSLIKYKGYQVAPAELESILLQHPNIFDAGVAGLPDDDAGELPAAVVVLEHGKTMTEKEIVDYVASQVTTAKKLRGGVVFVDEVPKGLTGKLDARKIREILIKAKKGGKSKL
Sequence of Follistatin (Homo sapiens) (P19883 whole entry, looked up): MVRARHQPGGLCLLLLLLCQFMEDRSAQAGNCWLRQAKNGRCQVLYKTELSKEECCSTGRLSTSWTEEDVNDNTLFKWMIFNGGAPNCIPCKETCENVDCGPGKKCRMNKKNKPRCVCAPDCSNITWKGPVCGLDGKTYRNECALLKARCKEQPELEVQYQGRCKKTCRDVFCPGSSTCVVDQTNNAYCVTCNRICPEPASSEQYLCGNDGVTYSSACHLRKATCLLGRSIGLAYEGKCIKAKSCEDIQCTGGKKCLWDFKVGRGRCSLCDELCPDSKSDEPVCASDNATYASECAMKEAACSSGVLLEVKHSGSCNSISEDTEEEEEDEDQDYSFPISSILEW
Sequence of Albumin (Bos taurus) (P02769 whole entry, looked up): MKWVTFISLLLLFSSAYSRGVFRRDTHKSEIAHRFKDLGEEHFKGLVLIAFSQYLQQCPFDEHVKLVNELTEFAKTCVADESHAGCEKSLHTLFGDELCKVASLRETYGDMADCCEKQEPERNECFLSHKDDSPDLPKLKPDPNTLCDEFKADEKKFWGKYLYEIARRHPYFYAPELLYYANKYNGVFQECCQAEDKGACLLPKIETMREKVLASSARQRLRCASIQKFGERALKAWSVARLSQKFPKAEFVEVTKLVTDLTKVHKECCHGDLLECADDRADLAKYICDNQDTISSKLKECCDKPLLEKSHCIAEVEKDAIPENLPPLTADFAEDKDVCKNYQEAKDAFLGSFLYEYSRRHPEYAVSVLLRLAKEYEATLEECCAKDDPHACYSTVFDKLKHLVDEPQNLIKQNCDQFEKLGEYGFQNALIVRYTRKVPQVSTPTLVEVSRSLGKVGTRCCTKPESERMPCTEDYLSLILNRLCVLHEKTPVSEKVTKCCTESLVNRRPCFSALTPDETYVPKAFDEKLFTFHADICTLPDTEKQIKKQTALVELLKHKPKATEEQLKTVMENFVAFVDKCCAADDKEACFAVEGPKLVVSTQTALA

Consider `CO[C@H]1COC(=O)CC=C[C@H](C)[C@@H](OC)COC(=O)CC=C[C@@H]1C`, for which the composite z-score with Albumin (Bos taurus) was -0.683; in [2], -0.155; in experiment [3], -0.14; in experiment [4], -0.782; in [5], -0.702; in experiment [6], -0.36. For the same compound, the composite z-score is -0.294 with Sam68 (KHDRBS1); 1.21 in experiment [7]; -1.25 in experiment [8]; 0.245 in experiment [9]; -1.11 in experiment [10]; -0.415 in experiment [11]. Moreover, the composite z-score was -0.706 in experiment [12]; 0.956 in [13]; 1.29 in experiment [14]; 0.817 with Lefty1; -0.991 in experiment [16]. Moreover, the composite Z-score in experiment [1] was 0.142 (inactive). Moreover, the figures for the z-score in experiment [15] and in experiment [17] were 1.35 and -1.38 (inactive), respectively.

Take `COc1ccc(-c2cc3c(c(-c4ccccc4)n2)[Si](C(C)C)(C(C)C)O[C@H]3c2ccccc2)cn1`: the composite z-score with Albumin (Bos taurus) was 0.843; in experiment [2] it was 0.201; in experiment [3], -0.0349; in experiment [4], -0.0177; in [5], 0.263; in experiment [6], -0.0375. Besides, the composite z-score is 0.723 with Sam68 (KHDRBS1); 0.288 in experiment [7]; 0.165 in [8]; -0.614 in [9]; 0.438 in experiment [10]; -0.142 in experiment [11]. Further, the composite z-score in experiment [12] is 0.0413; in experiment [13], 0.758; in [14] it was 0.343; with Lefty1, 0.506; in experiment [16], -0.0707. Moreover, the composite Z-score in [1] was 0.0861 (inactive). Besides, the z-score was 0.136 in [15] and 0.167 (inactive) in experiment [17].

As to `CO[C@H]1O[C@H](CO)[C@@H](OC(=O)Nc2ccccc2)[C@H](OC(=O)Nc2ccc3c(c2)OCO3)[C@@H]1OC(=O)Nc1ccc2c(c1)OCO2`, the composite z-score was 0.536 with Albumin (Bos taurus); 0.0459 in experiment [2]; -0.101 in experiment [3]; 0.655 in [4]; 2.17 in experiment [5]; 0.759 in experiment [6]. Besides, the composite z-score in the experiment with Sam68 (KHDRBS1) is 1.3; in [7] it was -0.17; in experiment [8], 1.12; in experiment [9] it was 2.53; in experiment [10] it was 1.2; in experiment [11], 1.02. The composite z-score in experiment [12] turned out to be 0.771; in experiment [13] it was 0.87; in experiment [14], 0.0385; in the experiment with Lefty1, 0.563; in experiment [16], 1.21. Further, the composite Z-score in experiment [1] was 0.741 (inactive). Moreover, the z-score is 1.18 in experiment [15] and -5.6 (inactive) in experiment [17].

As to `COc1ccc(C(O)C2C=CC3C(=O)N(C)C(=O)C3N2N2CCCCC2)cc1OCc1ccccc1` (stereo not given), the composite z-score is 0.728 with Albumin (Bos taurus); 0.13 in experiment [2]; -0.0546 in [3]; 0.38 in experiment [4]; 1.71 in experiment [5]; 0.445 in [6]. The composite z-score in the experiment with Sam68 (KHDRBS1) is 1.29; in experiment [7], -0.651; in experiment [8], 1.12; in experiment [9] it was 1.31; in experiment [10], 1.2; in [11], 0.391. In addition, the composite z-score is 0.838 in [12]; 0.795 in experiment [13]; -0.444 in experiment [14]; -0.24 in the experiment on Lefty1; 0.951 in experiment [16]. Moreover, the composite Z-score in [1] was 0.248 (inactive). The z-score in experiment [15] was 0.0785; in [17], -0.381 (inactive).

On to `CO[C@@H]1COC(=O)CC=C[C@@H](C)[C@H](OC)COC(=O)CC=C[C@H]1C`, for which the composite z-score in the experiment with Albumin (Bos taurus) was -0.978; in experiment [2], -0.103; in [3], -0.169; in experiment [4], -0.374; in experiment [5] it was -0.168; in experiment [6], -0.412. Moreover, the composite z-score was -0.345 in the experiment with Sam68 (KHDRBS1); 1.48 in [7]; -0.362 in experiment [8]; 0.0112 in experiment [9]; -1.31 in experiment [10]; -0.436 in [11]. Further, the composite z-score in experiment [12] was -1.05; in experiment [13], 1.48; in experiment [14], 1.34; in the experiment on Lefty1, 0.712; in experiment [16] it was -0.812. Also, in experiment [1], the composite Z-score was 0.413 (inactive). Further, the z-score is 1.77 in [15] and -1.08 (inactive) in experiment [17].

Regarding `C=CC[C@]1(C(=O)N2CCCCC2)N=C(c2ccc(OCCCO)cc2)O[C@H]1c1ccccc1N=[N+]=[N-]`, the composite z-score with Albumin (Bos taurus) is 0.947; in experiment [2], 0.486; in experiment [3] it was 0.284; in [4], 0.789; in experiment [5], 2.81; in experiment [6], 0.941. The composite z-score in the experiment with Sam68 (KHDRBS1) was 1.3; in [7], -0.154; in experiment [8] it was 1.13; in experiment [9], 2.94; in experiment [10], 1.26; in experiment [11], 0.426. The composite z-score in experiment [12] worked out at 1.01; in experiment [13], 1.4; in experiment [14], 1.55; with Lefty1, 1.48; in experiment [16], 1.37. In [1], the composite Z-score is 0.103 (inactive). The z-score in experiment [15] is -0.591; in [17], -10 (active).
